These results are taken from PubChem BioAssay (Tox21).

Inconclusive results are not listed. The source made the active and inactive calls. The call rests on the fitted dose curve; in most records, active means well fitted inhibition curve with a large enough effect in the signal ratio in the repeat runs (not every such curve was filed as active); inconclusive means weak or mixed curves, or effect the other way; inactive means no such curve, though single readings can be large or run the other way; the % refers to the signal ratio.
On the % scale 0 is the no-effect control and ±100 the full control effect; potency means the concentration at half of the fitted maximal effect.

Chain of Estrogen receptor beta (Homo sapiens) (Q92731 whole entry, looked up): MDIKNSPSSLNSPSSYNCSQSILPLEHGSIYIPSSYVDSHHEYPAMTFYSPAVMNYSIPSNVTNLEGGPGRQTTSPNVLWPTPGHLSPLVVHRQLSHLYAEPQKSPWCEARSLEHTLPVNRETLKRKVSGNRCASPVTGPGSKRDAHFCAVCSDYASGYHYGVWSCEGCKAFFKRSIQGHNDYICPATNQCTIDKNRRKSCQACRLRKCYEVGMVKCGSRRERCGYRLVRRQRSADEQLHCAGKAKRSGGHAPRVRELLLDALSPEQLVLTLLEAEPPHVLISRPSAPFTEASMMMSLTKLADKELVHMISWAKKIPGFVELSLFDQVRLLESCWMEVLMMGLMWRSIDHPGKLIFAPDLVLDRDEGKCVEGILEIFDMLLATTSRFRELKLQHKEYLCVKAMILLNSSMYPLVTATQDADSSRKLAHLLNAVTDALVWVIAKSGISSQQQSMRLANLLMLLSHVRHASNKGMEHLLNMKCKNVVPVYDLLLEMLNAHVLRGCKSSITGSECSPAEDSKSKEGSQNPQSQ

This assay concerns the target Estrogen receptor beta (Homo sapiens) (UniProt Q92731). The experiment in a line: qHTS assay to identify small molecule antagonists of the estrogen receptor beta (ER-beta) signaling pathway (AID 1259378). The settings on record: ER-beta-UAS-bla HEK293T, beta-lactamase FRET ratio, 16 h; series mostly up to 92.4 µM; activity, negative = inhibition: at the top concentration. An excerpt:
National Center for Advancing Translational Sciences [NCATS]
NIH Chemical Genomics Center [NCGC]
U.S. Environmental Protection Agency [EPA]
National Institutes of Environmental Health Sciences [NIEHS]
National Toxicology Program [NTP]
U.S. Food and Drug Administration [FDA]
Estrogen receptor (ER), a nuclear hormone receptor, plays an important role in development, metabolic homeostasis and reproduction. Two subtypes of ER, ER-alpha and ER-beta, have similar expression patterns with some uniqueness in both types. Endocrine disrupting chemicals (EDCs) and their interactions with steroid hormone receptors like ER causes disruption of normal endocrine function. To identify the compounds that inhibit ER signaling, an ER-beta-UAS-bla GripTite cell line (Life Technologies, Madison, WI, USA) containing a beta-lactamase reporter gene under the control of an UAS response element was used to screen Tox21 10K compound library.
Tox21 Assay Protocol Summary:
ER-beta-UAS-bla HEK293T cells were dispensed at 2,000 cells/4 uL of assay medium containing 2% charcoal stripped FBS per well into black wall/clear-bottom 1536-well plates using a Multidrop Combi (ThermoFisher Scientific, Waltham, MA) dispenser. After the assay plates were incubated at a 37C and 5% CO2 for 6 hr, 23 nL of compounds dissolved in DMSO, positive controls or DMSO only was transferred to the assay plate by a Pintool station (Kalypsys, San Diego, CA), followed by addition of 1 uL (1nM as final concentration) of 17-beta-estradiol (E2) in assay medium using a BioRAPTR FRD (Flying Reagent Dispenser, Aurora Discovery, San Diego, CA). The plates were incubated at 37C and 5% CO2 for 16 hr. Then 1 uL of LiveBLAzerTM B/G FRET substrate was added using a Flying Reagent Dispenser, the plates were incubated at room temperature for 2 hours, and fluorescence intensity was measured by an Envision plate reader (PerkinElmer, Shelton, CT).
Regarding `CCOC(=O)C1OC1(C)c1ccccc1` (stereo not given), the Potency result is “inactive”.

With `C[N+](C)(C)CC1CO1` (stereo not given), the “activity, negative = inhibition” value was 7.41% (inactive). For `C[CH2][Hg][S]c1ccccc1C(=O)O`, the Potency was 3.35 µM (active).

For `C1CCNCC1`, the “activity, negative = inhibition” value is -17.5% (inactive). For the compound `CCCN(CCC)c1c([N+](=O)[O-])cc(C(C)C)cc1[N+](=O)[O-]`, the Potency entry is “inactive”. As for `CN[C@@H](C)[C@H](O)c1ccccc1`, the “activity, negative = inhibition” value was -0.062% [at 42.5 µM] (inactive).

Take `CCOP(=S)(OCC)Oc1ccc(S(C)=O)cc1` (stereo not given): the “activity, negative = inhibition” value was 9.85% (inactive). With `Cc1nnc(-c2ccccc2)c(=O)n1N`, the “activity, negative = inhibition” value is -10.5% (inactive). Take `COc1ccc2c(c1OC)C(=O)O[C@H]2[C@@H]1c2cc3c(cc2CCN1C)OCO3`: the “activity, negative = inhibition” value is 0.0545% [at 42.5 µM] (inactive). For the compound `c1ccc2c(c1)-c1cccc3cccc-2c13`, the Potency entry was “inactive”. Regarding `O=C([O-])c1ccccn1.O=C([O-])c1ccccn1.O=C([O-])c1ccccn1.[Cr+3]`, the “activity, negative = inhibition” value was 1.4% (inactive).

As for `Nc1cc(Cl)cc(C(=O)O)c1Cl`, the Potency entry is “inactive”. On to `Cc1ccccc1`, for which the “activity, negative = inhibition” value was 13% (inactive). Consider `COc1ccc(C(=O)c2c(C)n(CCN3CCOCC3)c3ccccc23)cc1`, for which the “activity, negative = inhibition” value is 15% [at 42.5 µM] (inactive).

With `C[C@H]1O[C@H](OC2[C@@H](O)[C@@H](O)C(O)[C@H](O)[C@H]2O)[C@@H](N)C[C@@H]1N=C(N)C(=O)O` (stereo not given in full), the “activity, negative = inhibition” value was 15.6% (inactive). As for `CCCCNC(=O)OCC#CI`, the Potency result is “inactive”. As for `COC(=O)C1(O)c2ccccc2-c2ccccc21`, the “activity, negative = inhibition” value was 8.86% (inactive). Still for that read-out and setting: the same measure for `CC1(C)CC(=O)CC(C)(C)N1[O]`: -4.65% (inactive); for `C=CCOC(=O)C(C)(C)OC(=O)c1cc(-n2c(=O)cc(C(F)(F)F)n(C)c2=O)ccc1Cl`: -20.5% (inactive); for `CC(C)CCON=O`: 11.4% (inactive).

Regarding `O=C(O)CCCOc1ccc(Cl)cc1Cl`, the “activity, negative = inhibition” value was -3.84% (inactive). Take `O=P(OCC(Br)CBr)(OCC(Br)CBr)OCC(Br)CBr` (stereo not given): the Potency is 23.1 µM (active). For the compound `CC(C)(C)c1ccc(CCOc2ncnc3ccccc23)cc1`, the “activity, negative = inhibition” value was 3.62% (inactive). Consider `CC1(C)[C@H](C(=O)O[C@H](C#N)c2cccc(Oc3ccccc3)c2)[C@@H]1C=C(Br)Br`, for which the Potency entry is “inactive”. In the case of `CC(C)(c1ccccc1)c1cc(-n2nc3ccccc3n2)c(O)c(C(C)(C)c2ccccc2)c1`, the “activity, negative = inhibition” value was 5.32% [at 42.5 µM] (inactive).

In the case of `CCCCC(CC)COC(=O)c1c(Br)c(Br)c(Br)c(Br)c1C(=O)OCC(CC)CCCC` (stereo not given), the “activity, negative = inhibition” value was 2.61% [at 42.5 µM] (inactive).

Take `NC(=S)c1c(Cl)cccc1Cl`: the “activity, negative = inhibition” value was 17.6% (inactive).

As to `O=C(N/N=C/c1ccc([N+](=O)[O-])o1)c1cc([N+](=O)[O-])cc([N+](=O)[O-])c1O`, the “activity, negative = inhibition” value is -16.9% [at 42.5 µM] (inactive).

With `CC(C)(C#N)C(C)(C)C#N`, the “activity, negative = inhibition” value is 9.77% (inactive). On the same count and under the same terms, the same measure for `CN(C)C(=O)Nc1cccc(OC(=O)NC(C)(C)C)c1`: -12.9% (inactive).

Consider `C=CCc1ccccc1O`, for which the “activity, negative = inhibition” value is 18.6% (inactive). Same read-out and setting: the same measure for `N#CC(C#N)=C(C#N)C#N`: -0.203% (inactive). Same read-out and setting: the same measure for `O=[N+]([O-])O[C@H]1CO[C@H]2[C@@H]1OC[C@H]2O[N+](=O)[O-]`: -3.58% [at 42.5 µM] (inactive); for `CCCCC1C(=O)NC(=O)N(C2CCCCC2)C1=O` (stereo not given): 7.46% [at 42.5 µM] (inactive); for `CCCCCBr`: 1.28% (inactive). On the same count and under the same terms, the same measure for `O=C(NCNC(=O)NC1C(=O)NC(=O)N1CO)NC1C(=O)NC(=O)N1CO` (stereo not given): 2.21% (inactive). For `O=C(O)C(F)(F)C(F)(F)C(F)(F)C(F)(F)C(F)(F)F`, the “activity, negative = inhibition” value is 13.9% (inactive). Still for that read-out and setting: the same measure for `CCC1(CCC(C)C)C(=O)NC(=O)NC1=O`: 14.7% (inactive). For the compound `Cc1ccc(N)c(C)c1`, the Potency entry was “inactive”. As to `Cc1nc(N(C)C)nc(OC(=O)N(C)C)c1C`, the “activity, negative = inhibition” value is 0.951% (inactive).
